Test results reported in PubChem BioAssay.
Calls of active or inactive are those of the source.

Assays:
[1] = binders of probe aFSTL3 on microarray, primary screen, stem cell growth factor project, biochemical, small-molecule microarray, fluorescence 635/667 (AID 1064); details: higher = more signal;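 also: measures binding of the biotinylated anti-FSTL3 antibody to printed compounds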
[2] = binders from COS7 lysate, DM2A8 probe, primary screen, torsin A project, cell lysate, small-molecule microarray, fluorescence 635/667 (AID 1065); details: higher = more signal, COS7 lysate expressing mutant human TOR1A
[3] = binders of probe aFGF2 on microarray, primary screen, stem cell growth factor project, biochemical, small-molecule microarray, fluorescence 635/667 (AID 1067); details: higher = more signal;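 also: measures binding of biotinylated aFGF2 protein to printed compounds on slides; z-score merges feature fluorescence and signal-to-noise across triplicate slides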
[4] = binders of probe aFGF10 on microarray, primary screen, stem cell growth factor project, biochemical, small-molecule microarray, fluorescence 635/667 (AID 1071); details: higher = more signal;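 also: score merges 667 nm spot intensity and signal to noise from triplicate slides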
[5] = molecular target: Neurogenic locus notch homolog protein 2 (Homo sapiens) (UniProt Q04721); assay: Notch2 binders on small-molecule microarrays, primary screen, biochemical, small-molecule microarray, 635 nm fluorescence, stem cell growth factors (AID 1073); details: Notch2 binding, higher = more signal
[6] = molecular target: Pro-neuregulin-1, membrane-bound isoform (Homo sapiens) (UniProt Q02297); assay: NRG1 binders on small-molecule microarrays, primary screen, psychiatric disease protein project, biochemical, small-molecule microarray, fluorescence 635/667 (AID 1075); details: NRG1 binding, 635 nm fluorescence, higher = more signal;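 also: score combines 667 nm spot fluorescence with signal to noise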
Sequence of Pro-neuregulin-1, membrane-bound isoform (Homo sapiens) (Q02297 whole entry, looked up, the tested form may be a part, canonical isoform): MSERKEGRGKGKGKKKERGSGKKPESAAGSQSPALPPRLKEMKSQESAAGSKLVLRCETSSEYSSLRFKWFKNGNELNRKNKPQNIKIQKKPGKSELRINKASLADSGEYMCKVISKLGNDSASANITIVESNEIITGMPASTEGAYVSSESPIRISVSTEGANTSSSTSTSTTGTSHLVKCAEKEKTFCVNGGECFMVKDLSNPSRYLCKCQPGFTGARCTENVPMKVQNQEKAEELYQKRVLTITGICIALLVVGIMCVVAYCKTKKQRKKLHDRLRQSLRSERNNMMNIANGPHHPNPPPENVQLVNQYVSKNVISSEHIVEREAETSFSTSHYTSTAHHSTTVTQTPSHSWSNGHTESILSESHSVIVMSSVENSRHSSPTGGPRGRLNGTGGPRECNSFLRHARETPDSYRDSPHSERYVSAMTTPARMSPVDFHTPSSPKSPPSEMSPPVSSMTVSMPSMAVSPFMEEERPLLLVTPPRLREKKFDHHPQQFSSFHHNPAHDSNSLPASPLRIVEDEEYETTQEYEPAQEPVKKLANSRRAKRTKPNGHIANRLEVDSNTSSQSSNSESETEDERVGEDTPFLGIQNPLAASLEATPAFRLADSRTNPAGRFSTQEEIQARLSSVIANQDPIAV

[7] = system: Neuregulin-1 EGF-like domain; assay: binders of neuregulin-1 EGF-like domain, primary screen, biochemical, small-molecule microarray, 635 nm fluorescence (AID 1081); details: small-molecule microarray binding, higher = more signal;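 also: binding of the protein to compounds printed on small-molecule microarray slides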
[8] = FRG1 promoter luciferase signal modulators, primary screen, FRG1 inhibition for FSHD, cell-based, C2C12 myotubes, firefly/Renilla luciferase, luminescence (AID 1084); details: higher = more signal, called active from +8 up or from −8 down
[9] = binders of probe aFST on microarray, primary screen, stem cell growth factor project, biochemical, small-molecule microarray, fluorescence 635/667 (AID 1086); details: higher = more signal;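 also: score merges 667 nm fluorescence with signal-to-noise of each printed compound spot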
[10] = binders of probe aHhip on microarray, primary screen, stem cell growth factor project, biochemical, small-molecule microarray, fluorescence 635/667 (AID 1087); details: higher = more signal;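 also: score merges spot fluorescence at 667nm with spot signal to noise ratio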
[11] = system: PRMT1 (protein arginine N-methyltransferase 1); assay: PRMT1 binders on small-molecule microarrays, primary screen, biochemical, small-molecule microarray, 635 nm fluorescence (AID 1088); details: small-molecule microarray binding, higher = more signal;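 also: binding of Prmt1 protein to compounds spotted on small-molecule microarray slides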
[12] = yeast growth modulation, basal conditions, primary screen, YJM789 clinical isolate, OD600, 24 h (AID 1089);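 also: growth of clinical yeast isolate S. cerevisiae YJM 789 seeded 1000 cells per well; test concentration not given here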; details: S. cerevisiae YJM789 growth, higher = more signal, called active from +8 up or from −8 down
[13] = fission yeast growth modulation, primary screen, strain 972, OD600, 24 h, no modulator (AID 1090);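 also: basal condition with compound alone and no growth modifier present; test concentration not given here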; details: S. pombe 972 growth, higher = more signal, called active from +8 up or from −8 down
[14] = S. cerevisiae growth modulation with rapamycin, primary screen, strain BY4716, OD600, 96 h (AID 1091); details: higher = more signal, called active from +8 up or from −8 down; also: test concentration not given here
[15] = molecular target: Torsin-1A-interacting protein 2 (Homo sapiens) (UniProt Q8NFQ8); assay: LULL1 binders on small-molecule microarray, primary screen, cell lysate, human LULL1 lysate, 635/667 nm fluorescence (AID 1092); details: hLULL1 lysate binding, 635 nm fluorescence, higher = more signal;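 also: probe is lysate of COS7 cells overexpressing human LULL1; score merges per-feature 667 nm fluorescence with signal-to-noise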
Sequence of Torsin-1A-interacting protein 2 (Homo sapiens) (Q8NFQ8 whole entry, looked up): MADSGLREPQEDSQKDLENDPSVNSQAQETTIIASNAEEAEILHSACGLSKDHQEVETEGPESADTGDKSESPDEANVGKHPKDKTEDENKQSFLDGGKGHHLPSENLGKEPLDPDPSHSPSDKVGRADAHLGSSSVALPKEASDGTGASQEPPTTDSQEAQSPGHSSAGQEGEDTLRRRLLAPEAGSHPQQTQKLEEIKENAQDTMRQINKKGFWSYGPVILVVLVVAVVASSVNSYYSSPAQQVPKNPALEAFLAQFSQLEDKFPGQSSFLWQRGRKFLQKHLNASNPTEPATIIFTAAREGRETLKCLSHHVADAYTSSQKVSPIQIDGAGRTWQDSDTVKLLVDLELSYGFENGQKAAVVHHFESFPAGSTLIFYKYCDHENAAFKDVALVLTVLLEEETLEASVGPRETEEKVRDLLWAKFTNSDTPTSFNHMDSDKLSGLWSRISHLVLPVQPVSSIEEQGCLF

[16] = E. coli growth modulation, two-sided OD650, primary screen, E. coli filamentation project, strain DRC41, 24 h (AID 1093); details: OD650, 24 h, higher = more signal, called active from +8 up or from −8 down;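 also: MC1000 strain lacking acrAB efflux and sulA so SOS filamentation is blocked; test concentration not given here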
[17] = small-molecule microarray binders of probe aLefty2, primary screen, biochemical, biotinylated probe, 635/667 nm fluorescence (AID 1094); details: higher = more signal;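 also: score merges spot fluorescence near 667 nm with spot signal-to-noise ratio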
[18] = system: Noggin (protein binding on small-molecule microarray); assay: Noggin binders on small-molecule microarray, primary screen, biochemical, 635/667 nm fluorescence (AID 1095); details: 635 nm fluorescence, higher = more signal;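 also: score merges 667 nm feature fluorescence with signal to noise over triplicate slides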
[19] = molecular target: Neurogenic locus notch homolog protein 3 (Homo sapiens) (UniProt Q9UM47); assay: NOTCH3 binders on small-molecule microarray, primary screen, biochemical, 635/667 nm fluorescence (AID 1096); details: NOTCH3 binding, 635 nm fluorescence, higher = more signal
Sequence of Neurogenic locus notch homolog protein 3 (Homo sapiens) (Q9UM47 whole entry, looked up): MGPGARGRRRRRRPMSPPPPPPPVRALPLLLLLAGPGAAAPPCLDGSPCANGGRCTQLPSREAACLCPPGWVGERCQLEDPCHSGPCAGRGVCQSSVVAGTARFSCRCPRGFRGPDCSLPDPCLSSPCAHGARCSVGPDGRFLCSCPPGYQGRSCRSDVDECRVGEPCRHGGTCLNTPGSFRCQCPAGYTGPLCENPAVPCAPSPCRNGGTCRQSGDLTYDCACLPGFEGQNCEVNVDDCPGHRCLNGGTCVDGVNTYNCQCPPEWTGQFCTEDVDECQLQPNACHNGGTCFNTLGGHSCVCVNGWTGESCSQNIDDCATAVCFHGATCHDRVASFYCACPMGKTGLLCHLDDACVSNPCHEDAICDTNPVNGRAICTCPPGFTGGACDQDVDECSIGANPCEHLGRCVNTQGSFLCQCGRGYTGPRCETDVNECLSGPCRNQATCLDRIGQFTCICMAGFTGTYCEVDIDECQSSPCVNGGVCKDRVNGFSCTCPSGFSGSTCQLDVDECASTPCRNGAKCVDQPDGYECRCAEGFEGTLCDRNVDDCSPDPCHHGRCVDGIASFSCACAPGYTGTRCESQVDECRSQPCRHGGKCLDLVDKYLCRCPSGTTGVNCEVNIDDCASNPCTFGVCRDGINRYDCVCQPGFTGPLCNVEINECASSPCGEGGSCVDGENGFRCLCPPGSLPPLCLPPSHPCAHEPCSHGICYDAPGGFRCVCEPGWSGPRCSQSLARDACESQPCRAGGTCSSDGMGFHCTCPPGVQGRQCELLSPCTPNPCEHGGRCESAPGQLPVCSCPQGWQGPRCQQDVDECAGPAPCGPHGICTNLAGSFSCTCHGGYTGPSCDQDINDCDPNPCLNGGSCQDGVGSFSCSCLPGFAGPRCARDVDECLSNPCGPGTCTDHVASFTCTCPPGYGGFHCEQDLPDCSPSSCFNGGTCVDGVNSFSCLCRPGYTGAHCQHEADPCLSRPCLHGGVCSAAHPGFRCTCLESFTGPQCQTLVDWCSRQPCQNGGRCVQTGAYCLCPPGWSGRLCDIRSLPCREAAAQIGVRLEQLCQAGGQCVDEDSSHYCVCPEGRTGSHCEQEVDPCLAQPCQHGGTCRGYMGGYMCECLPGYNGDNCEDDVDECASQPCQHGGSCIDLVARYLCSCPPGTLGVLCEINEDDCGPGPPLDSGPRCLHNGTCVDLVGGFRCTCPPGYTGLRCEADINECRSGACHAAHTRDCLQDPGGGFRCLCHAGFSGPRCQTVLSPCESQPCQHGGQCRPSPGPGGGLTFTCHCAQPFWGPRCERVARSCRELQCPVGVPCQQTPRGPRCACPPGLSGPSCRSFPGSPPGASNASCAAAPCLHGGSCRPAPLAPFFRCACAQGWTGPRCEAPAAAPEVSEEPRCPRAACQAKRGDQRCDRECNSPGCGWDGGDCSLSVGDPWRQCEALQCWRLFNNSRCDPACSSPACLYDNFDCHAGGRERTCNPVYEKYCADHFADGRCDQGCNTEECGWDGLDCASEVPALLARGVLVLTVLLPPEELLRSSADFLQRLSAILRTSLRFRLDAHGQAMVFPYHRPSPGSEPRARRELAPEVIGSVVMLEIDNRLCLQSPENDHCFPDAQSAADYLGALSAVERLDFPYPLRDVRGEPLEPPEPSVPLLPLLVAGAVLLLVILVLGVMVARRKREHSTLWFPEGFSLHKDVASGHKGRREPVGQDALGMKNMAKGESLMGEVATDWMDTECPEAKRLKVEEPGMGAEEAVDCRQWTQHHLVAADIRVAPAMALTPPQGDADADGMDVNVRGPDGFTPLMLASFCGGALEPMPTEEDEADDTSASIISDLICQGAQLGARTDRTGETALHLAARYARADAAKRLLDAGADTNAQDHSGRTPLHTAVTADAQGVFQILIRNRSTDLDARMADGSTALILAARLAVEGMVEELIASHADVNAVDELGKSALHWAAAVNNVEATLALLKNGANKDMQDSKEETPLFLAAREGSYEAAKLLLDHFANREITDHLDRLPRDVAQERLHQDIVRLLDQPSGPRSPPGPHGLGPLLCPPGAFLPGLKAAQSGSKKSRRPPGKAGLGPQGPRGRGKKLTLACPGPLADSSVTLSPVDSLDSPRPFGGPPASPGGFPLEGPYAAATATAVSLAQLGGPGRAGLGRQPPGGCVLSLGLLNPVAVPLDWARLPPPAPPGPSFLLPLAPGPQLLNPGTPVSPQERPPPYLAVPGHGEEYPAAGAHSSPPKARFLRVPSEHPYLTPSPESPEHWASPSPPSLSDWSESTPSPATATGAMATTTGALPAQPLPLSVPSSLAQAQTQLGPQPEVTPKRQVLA

[20] = small-molecule microarray binders of probe aEGFR, primary screen, biochemical, biotinylated probe, 635/667 nm fluorescence (AID 1097); details: higher = more signal;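 also: probe is a biotinylated anti-EGFR antibody binding compounds printed on slides; score combines fluorescence near 667 nm and signal to noise of each spot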

SMILES	composite z-score [1]	composite z-score [2]	composite z-score [3]	composite z-score [4]	composite z-score [5]	composite z-score [6]	composite z-score [7]	z-score [8]	composite z-score [9]	composite z-score [10]	composite z-score [11]	z-score [12]	z-score [13]	z-score [14]	composite z-score [15]	z-score [16]	composite z-score [17]	composite z-score [18]	composite z-score [19]	composite z-score [20]
COCC#Cc1ccc([C@@H]2N[C@H](C(=O)O)CC[C@H]2C)cc1	-0.308	-0.087	-0.12	0.0921	0.314	-0.595	-0.616	-1.34 (inactive)	0.399	0.132	0.13	-1.63 (inactive)	-1.81 (inactive)	-1.34 (inactive)	0.237	0.874 (inactive)	-0.186	0.165	-0.54	-0.0953
COC(=O)[C@H](C)NC(=O)CCC1CC(OC(=O)NCc2cccc3ccccc23)CC2(CCCC(COC(=O)NCCOc3ccccc3)O2)O1 (stereo not given in full)	-0.359	0.222	-0.0707	0.15	0.708	1.27	1.01	0.191 (inactive)	0.173	-0.169	1.53	-0.534 (inactive)	-0.231 (inactive)	-0.576 (inactive)	2.21	0.544 (inactive)	-0.208	0.11	0.377	-0.145
CCN1C(=O)[C@H]2[C@H]3[C@H](O)[C@H](O)CC(=NO[C@@H]4O[C@H](COC(C)=O)[C@@H](OC(C)=O)[C@H](OC(C)=O)[C@H]4OC(C)=O)[C@@H]3CC[C@H]2C1=O	-0.665	0.588	-0.0319	0.794	0.948	0.357	1	0.186 (inactive)	0.054	-0.0994	1.29	0.461 (inactive)	0.208 (inactive)	0.47 (inactive)	1.05	1.16 (inactive)	0.015	0.597	1.03	0.0091
CC(C)(C)N1C(=O)[C@H]2[C@H]3[C@H](O)[C@H](O)CC(=NNC(=O)OCc4ccccc4)[C@@H]3CC[C@H]2C1=O	-0.387	0.376	-0.136	0.64	0.447	-0.0123	0.254	0.674 (inactive)	0.278	-0.161	0.561	-0.668 (inactive)	0.588 (inactive)	9.42 (active)	0.883	0.45 (inactive)	-0.0824	0.457	0.586	0.172
CCOC(=O)[C@H](Cc1ccccc1)NC(=O)CCC1CC(OC(=O)NCCc2ccc(F)cc2)CC2(CCCC(COC(=O)NCCC(C)C)O2)O1 (stereo not given in full)	-0.397	0.813	-0.0296	-0.409	1.28	0.539	1.02	-0.214 (inactive)	0.296	-0.201	1.56	0.91 (inactive)	0.902 (inactive)	0.783 (inactive)	2.32	0.087 (inactive)	-0.145	1.24	1.07	-0.0424
COC(=O)[C@@H]1CC[C@H](C)[C@@H](c2ccc(Br)cc2)N1C[C@@H](O)CN=[N+]=[N-]	-0.463	0.054	-0.116	0.186	0.462	0.117	-0.0109	0.687 (inactive)	-0.139	0.0881	0.382	-1.44 (inactive)	-10.1 (active)	-0.243 (inactive)	0.147	0.323 (inactive)	-0.0412	0.162	0.0511	-0.0902
CCOC(=O)[C@H](Cc1ccccc1)NC(=O)CCC1CC(OC(=O)NCc2cccc3ccccc23)CC2(CCCC(COC(=O)NCCc3ccc(Cl)cc3)O2)O1 (stereo not given in full)	-0.487	0.0381	-0.205	0.13	0.597	0.108	0.966	0.903 (inactive)	-0.0328	-0.0645	1.15	-0.69 (inactive)	-0.0785 (inactive)	-0.647 (inactive)	1.3	-0.159 (inactive)	-0.253	0.448	0.974	-0.0922
CC(=O)OC[C@H]1O[C@H](C#CCC2CCCCC2)C=C[C@@H]1OC(C)=O	-0.785	0.547	-0.0739	0.494	0.207	0.833	0.828	1.23 (inactive)	-0.0607	-0.0618	1.18	0.877 (inactive)	-15.5 (active)	-0.525 (inactive)	1.17	1.1 (inactive)	-0.194	0.598	0.568	0.0698
COC(=O)[C@H](C)NC(=O)CCC1CC(OC(=O)NCc2cccc3ccccc23)CC2(CCCC(COC(=O)NCCCN3CCCC3=O)O2)O1 (stereo not given in full)	-0.669	-0.158	-0.141	0.119	1.43	0.567	0.925	-3.13 (inactive)	1.01	0.208	1.58	0.691 (inactive)	1.05 (inactive)	0.187 (inactive)	1.89	-1.25 (inactive)	0.0598	0.79	1.14	0.074
CC(=O)OC[C@H]1O[C@H](CC=NOCC[C@@H]2C=C[C@H](OC(C)=O)[C@@H](COC(C)=O)O2)C=C[C@@H]1OC(C)=O	-0.544	1.16	-0.13	0.414	0.29	-0.254	0.537	1.06 (inactive)	0.425	0.0623	1.46	-0.996 (inactive)	0.526 (inactive)	-0.0043 (inactive)	0.137	0.712 (inactive)	0.0024	0.772	0.757	0.0707
